Laboratory results published in PubChem BioAssay (NCI).
The panel holds about 83,000 compounds, 20% with a hit somewhere; the sample as a whole holds those more often.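 96-well plates, one dose, 48 hours. Percent growth reported; active if below 10.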 A number with no mark means an inactive call. The source made the active and inactive calls.

Test system: MCF7 breast
Assay: NCI-60 one-dose screen, 48 h (100 = growth as untreated, 0 = no growth, -100 = all killed)
Conditions: 10 µM unless noted
Description: Growth inhibition of the MCF7 human tumor cell line is measured as a screen for anti-cancer activity. Cells are grown in 96 well plates and exposed to the test compound for 48 hours. Compounds are tested at a single concentration, which is 10^-5 M for most compounds. The reported endpoint is percent growth (GI% or GIPRCNT), where numbers from 0 - 100% represent growth inhibition, and numbers from -100% - 0 represent cell death. For example, a value of 40 represents 60% growth inhibition. A value of 0 means no net growth occurred over the course of the experiment. A value of -40 indicates 40% of cells at the beginning of the experiment died by the end of the experiment. A value of -100 means all cells are dead at the end of the experiment.
NCI-60 Human Tumor Cell Lines Screen was performed using the standard one-dose NCI protocol, which is described in more detail at https://dtp.cancer.gov/discovery_development/nci-60/default.htm.
Compounds with GIPRCNT values below 10 were considered active. Activity score was based on GIPRCNT using the following formula: […]
Score is 0 for GIPRCNT values of 100 or above, 50 for GIPRCNT values of 0, and 100 for GIPRCNT values of -100.

| Compound | growth |
| --- | --- |
| CC(C)(C)OC(=O)NC(CSCc1ccccc1)C(=O)ON1C(=O)CCC1=O (stereo not given) | 98.4% |
| COc1ccc(-c2nc(N3CCCC3=O)sc2Br)cc1OC | 96.9% |
| OC(c1cc2cc(Br)ccc2c2cc(Br)ccc12)C1CCCCN1 (stereo not given) | -88.2% (active) |
| CC(C)C(C(=O)NCCN1CCOCC1)N1C(=O)/C(=C/c2ccc(Br)cc2)SC1=S (stereo not given) | 95.3% |
| CC(C)(C)n1cc(-c2ccnc(NCCCNS(=O)(=O)c3ccccc3)c2)c(-c2cccc(O)c2)n1 | 25.1% |
| O=S(=O)(CC(O)(c1ccccc1)c1ccccc1)CC(O)(c1ccccc1)c1ccccc1 | 80.9% |
| CCOC(=O)C1CCNC(=O)C1=O (stereo not given) | 107% |
| c1ccc(-c2nc(N3CCNCC3)c3nc(-c4ccccc4)oc3n2)cc1 | -69.2% (active) |
| O=c1[nH]c(NCc2ccccc2)nc2nc(Nc3ccc(NC(=S)Nc4ccccc4)cc3)nc(-c3ccc(O)cc3O)c12 | 96.7% |
| CCOC(=O)c1cc(C(=O)c2cc(OC)c(OC)c(OC)c2)n2c1ccc1ccccc12 | 12.1% |
| CCCCCCCCCCCCCCCCCCNC(=O)[C@H]1CSC(c2ccc(OC)cc2O)N1 (stereo not given in full) | 23.7% |
| O=C(/C=C/c1cc(-c2ccc3c(c2)OCO3)n[nH]1)c1ccc2c(c1)OCO2 | 84.8% |
| C=C1C(=O)O[C@H]2[C@H]1CC/C(Cn1cc(-c3cccc(Cl)c3)nn1)=C\CC[C@@]1(C)O[C@@H]21 | -46.8% (active) |
| CN(C[C@H]1Cc2c(cccc2N2CCN(Cc3ccccn3)CC2)CN1)[C@H]1CCCc2cccnc21 | 44.1% |
| CC(C)(C)n1cc(-c2ccnc(NCCCNS(=O)(=O)c3ccc(C(F)(F)F)cc3)c2)c(-c2cccc(O)c2)n1 | 1.14% (active) |
| O=S1(=O)CCC(N(/N=C/c2ccco2)c2ccccc2)C1 (stereo not given) | 96.4% |
| COc1ccc(-n2c(-c3ccccc3)c(-c3ccccc3)c3c(SCC(=O)N/N=C/c4ccc(Cl)cc4)ncnc32)cc1 | 85% |
| NC(=S)N/N=C(/CCN1CCCC1)CC(C1=C(O)C2=CCCCC2OC1=O)c1ccccc1 (stereo not given) | 14.9% |
| CCO/C=N/C1=C(C#N)C(c2ccc(Cl)cc2)c2c(c3ccc(C)cc3[nH]c2=O)O1 (stereo not given) | 78.7% |
| COc1ccc(-c2c(N)n[nH]c2-c2cc(OC)c(OC)c(OC)c2)cc1 | 23% |

| Compound | growth |
| --- | --- |
| COc1ccc(Nc2[nH]n3c(=O)cc(C)nc3c2C(N)=O)c(OC)c1 | 92.7% |
| CCN(CC)c1ccc(N=O)cc1 | 51.8% |
| O=C(Nc1ccncc1)C(=O)c1cn(S(=O)(=O)c2ccc(Br)cc2)c2ccccc12 | 19.7% |
| NC(=O)c1c(NC(=S)Nc2ccc(OC(F)(F)F)cc2)sc2c1CCC1(C2)OCCO1 | 90.1% |
| O=C(CCl)N(C1CCCCC1)C1CCCCC1 | 96.7% |
| CCN(CC)c1ccc2[nH]c3c(C(N)=O)cc(=O)c(=O)c=3oc2c1 | -31.5% (active) |
| O=C(O)c1cn(C2CC2)c2cc(N3CCN(C(=O)/C=C/c4ccc(Cl)cc4)CC3)c(F)cc2c1=O | 89% |
| Cc1cc(N)n(S(=O)(=O)c2oc(-c3ccccc3)nc2C#N)n1 | 64% |
| c1ccc(-c2nnc(-c3ccccn3)s2)nc1 | 28.6% |
| COc1ccc(-n2c(=S)sc3c(Cl)nc(C)nc32)c(OC)c1 | 13.8% |
| COc1ccc(-c2cc(-c3ccccc3)nc(SCCCC(=O)NO)n2)cc1OC | 4.19% (active) |
| CN(C[C@H]1Cc2c(cccc2N2CCN(c3ncccn3)CC2)CN1)[C@H]1CCCc2cccnc21 | 15.6% |
| CC(C)NCCCNC1=C(Cl)C(=O)c2ccccc2C1=O | 63.4% |
| O=C1c2c(Cl)c(Cl)c(Cl)c(Cl)c2C(=O)C2(Cl)CC=CCC12Cl (stereo not given) | -57.5% (active) |
| CCN(CC)CCCNc1nccc2ccc(Cl)cc12 | 94% |
| COc1ccc(-n2c(=O)sc3c(Cl)nc(C)nc32)c(OC)c1 | 97.6% |
| CCN(CC)CCC(CNc1c2ccc(Cl)cc2nc2ccc(OC)cc12)c1ccccc1 (stereo not given) | -38.6% (active) |
| COc1ccc(C2=Nn3c(nnc3-n3nc(C)cc3C)SC2)cc1 | 16.9% |
| COc1ccc(-c2c(N)n[nH]c2-c2cc3c(c(OC)c2OC)OCO3)cc1 | 101% |
| COc1cc(-c2nn(-c3cccc(NC(=O)c4cccc(C(F)(F)F)c4)c3)cc2-c2ccncc2)ccc1Cl | 3.58% (active) |
